# Sampled rows, rich in hits. Any-hit rate of the full collection: about 3.6%.
# Pf apPOL block = Pf-apPOL inhibitors, biochemical, fluorescence; AID 1794808, 2022; actives 0.25% (n = 210,000); inhibition, % at 10 µM; Recombinant Pf-apPOL, molecular beacon fluorescence, 1.5 h; Plasmodium falciparum apicoplast DNA polymerase (apPOL)
# mHTT-CaM PPI inh = mutant huntingtin-calmodulin interaction inhibitors – biochemical, AlphaScreen, primary screen; P42858; AlphaScreen His-mHTT/GST-CaM binding, luminescence; inhibition, % at 15 µM; actives 3.6% (n = 190,000); AID 1671202, 2021;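 note: 0% = both proteins with DMSO and 100% = one protein alone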
# * = called active by the depositor; i = inactive; x = no result shown. Cut-off read from the data, not from the text of the source: active = inhibition above about 50%; inactive = the rest.
SMILES,Pf apPOL block,mHTT-CaM PPI inh
O=C1CCCC2=C1C(c1cc([N+](=O)[O-])ccc1O)C1=C(CCCC1=O)N2,-7.7,-1.0
O=C(Nc1ccccc1)C1CC(=O)N(CCc2c[nH]c3ccc(Cl)cc23)C1 (centres undefined),3.1,32.8
CCOc1ccc(OCCNC(=O)c2ccco2)cc1,-6.1,-8.4
O=C1CC(c2ccccc2)Cc2nc(N3CCCC3)ncc21 (centres undefined),-7.7,-8.0
COc1ccc(S(=O)(=O)Nc2cccc(NS(=O)(=O)c3ccc(OC)cc3)c2)cc1,2.0,-0.5
O=C(NCCCc1ccccc1)c1ccc2c(c1)NC(=O)C1CCCCN21 (centres undefined),-4.3,-2.4
C[N+]1(CC(O)COc2ccc(C34CC5CC(CC(C5)C3)C4)cc2)CCCC1 (centres undefined),2.3,52.0*
O=C(CCn1ccc(=O)[nH]c1=O)N1CCC(COCc2ccccc2)CC1,2.8,-4.4
COc1ccc(C)cc1NC(=O)N1CCC2(CC1)Nc1ccccc1-n1cccc12,2.3,36.4
CCOC(=O)CCc1c(CC(=O)OCC)c[nH]c1C=NO,99.4*,x
O=C(c1ccc(Cl)cc1)N1CCN(c2ccc(Cl)cc2[N+](=O)[O-])CC1,-1.8,40.0
Cc1c(C)c2cc3c(-c4ccccc4)coc3cc2oc1=O,60.0*,-7.0
Cc1cc(=O)[nH]c(N=C(N)Nc2ccc(Cl)cc2Cl)n1,9.6,x
COc1ccc(S(=O)(=O)N2CC=C(c3cn(C)c4ncccc34)CC2)cc1Cl,-2.0,6.9
CC(C)Sc1ccc(C(F)(F)F)cc1[N+](=O)[O-],-31.0,x
O=C1NC(=Nc2ccc(F)cc2)S/C1=C/c1ccc(O)c(O)c1,30.4,57.0*
CC(=O)c1cccc(NC(=O)CN(c2cc(C)ccc2C)S(C)(=O)=O)c1,-7.1,5.4
Cc1ccc(C2C3=C(NCCN=C3c3ccccc3)C(=O)N2c2ccccc2)cc1 (centres undefined),4.4,80.0*
O=C(NC1CCCC1)c1ccc2c(c1)NC(=O)C(N1CCCCC1)S2 (centres undefined),48.1,3.0
Cc1ccc(C(c2ccc(C)o2)c2cc([N+](=O)[O-])cc(Br)c2O)o1,-4.0,64.7*
COc1cc(C(CCN2CCOCC2)c2c(OC)cc(OC)c3ccc(=O)oc23)cc(OC)c1OC (centres undefined),-13.9,28.8
COc1cc(C=Nc2ccc(NC(C)=O)cc2)cc(OC)c1OC,2.4,-1.0
O=C(CSc1nc2[nH]ncc2c(=O)n1-c1cccc(Cl)c1)NC1CCCC1,-10.2,7.0
COc1ccc(OC)c(NC(=O)c2c(NCc3cccnc3)sc3c2CCC3)c1,-14.2,81.0*
O=C(C1CCN(Cc2ccccc2O)CC1)N(CCc1ccccc1)Cc1ccccc1,1.9,17.4
SMILES,Pf apPOL block,mHTT-CaM PPI inh
CCOc1ccc(OCC)c(NC(=O)C2=C(C)C(=O)OC23CCCCCC3)c1,2.8,-2.8
CCc1noc(C2(NC(=O)c3ccc(C(F)(F)F)cc3)CCCCC2)n1,-0.2,-9.6
CC(C)COc1ccc2c(c1)Sc1ccccc1N2CCN(C)C,-19.8,92.6*
Brc1ccc2c(c1)C1C=CCC1C(c1ccncc1)N2 (centres undefined),-6.7,95.0*
CC(=O)N1CCN(CC(=O)N2N=C(c3ccccc3)CC2c2ccccc2)CC1 (centres undefined),-0.6,3.6
CCOCCCNC(=O)C1CCN(Cc2cc3ccccc3n2Cc2ccccc2)CC1,0.6,75.5*
COc1ccc(C2N=C(c3ccc4c(c3)OCO4)CC(c3ccccc3O)N2)cc1 (centres undefined),-5.2,18.0
CCOc1ccc(Nc2c3ccccc3nc3ccccc23)cc1,-6.2,63.4*
CCn1ccc2oc(C)c(C(=O)N3CCN(c4ccccc4Cl)CC3)c2c1=O,0.2,77.1*
O=C(O)c1cccc(N2C(=O)/C(=C/c3ccc([N+](=O)[O-])cc3)C=C2c2ccccc2)c1,2.7,18.0
COc1ccccc1Nc1nnc(CC(=O)NC(C)c2ccc(F)cc2)s1 (centres undefined),-1.2,-2.8
CC1=C(C(=O)Nc2ccc(C)cc2)C2(CCC(C)CC2)OC1=O (centres undefined),-0.3,7.0
COc1ccc(OC)c(CCC(=O)O)c1,-9.0,-7.4
O=C(Nc1ccc2c(c1)C(=O)NC2=O)c1ccco1,-3.1,1.5
O=C1Nc2ccccc2/C1=N\N1C(=O)C2C=CC=CC2C1=O (centres undefined),x,i
COc1ccc2nc(SCC(=O)c3ccc4c(c3)OCO4)[nH]c2c1,4.2,5.0
Cc1ccc2nc(-c3ccc(C)o3)c(NC(=O)C3CCCCC3)n2c1,2.6,55.7*
O=[N+]([O-])c1ccc(N=Cc2cc3c(cc2[N+](=O)[O-])OCO3)cc1,-6.1,2.0
COc1ccc(CCNC(C)=O)cc1,-0.2,-5.8
COc1ccccc1CC(=O)Nc1ccc2c(c1)OCO2,-4.5,7.4
COC(=O)C1CN(Cc2ccc(F)cc2)CCS(=O)(=O)N1Cc1ccc(C)cc1 (centres undefined),-1.9,50.0*
O=C(c1cc2cn(C3CCCC3)cc2s1)N1CCSCC1,-1.2,18.9
COCCn1c(C2CCN(C(=O)Nc3cc(C)ccc3C)C2)nc2cccnc21 (centres undefined),-4.4,0.8
CC1=C(c2ccccc2)S(=O)(=O)N=C1N1CCCN(C(=O)C2CC2)CC1,0.4,4.8
CC1=C(C(=O)Nc2cccc(C(F)(F)F)c2)C(c2ccccn2)C2=C(CC(C)(C)CC2=O)N1 (centres undefined),-9.0,-2.0
SMILES,Pf apPOL block,mHTT-CaM PPI inh
Cc1nc2nc(CC(=O)NCc3ccccc3)nn2c(C)c1Cc1cccc(Cl)c1,-4.2,63.0*
CCOC(=O)CCC(=O)Nc1cccc2ccc(-n3ccnc3)nc12,-20.5,8.9
O=C1NN(c2ccc(Br)cc2)C(=O)/C1=C/c1ccc([N+](=O)[O-])o1,4.9,97.0*
Cc1ccc2c(c1)N(C(=O)NCc1ccccc1)CC(C)O2 (centres undefined),-9.6,-1.2
COc1ccccc1C(NC(=O)C(C)C)c1ccc2cccnc2c1O (centres undefined),-1.0,99.0*
N=C1N=NC(c2ccccc2)=CS/C1=C\c1ccc(F)cc1,1.6,59.2*
O=S(=O)(c1ccc(-c2csc(=Nc3ccc(Cl)cc3)n2CCCO)cc1)N1CCCC1,-11.6,55.0*
CCOC(=O)CNC(=O)C1CCCc2c1[nH]c1ccc(Cl)cc21 (centres undefined),0.8,100.0*
O=C1NN(c2ccc(Cl)c(Cl)c2)C(=O)/C1=C/c1ccc(-c2ccc3c(c2)C(=O)OC3)o1,3.3,68.0*
CC(C)Oc1cncc(C(=O)NCc2ccccc2)c1,-3.2,-11.3
Cc1ccc2[nH]cc(CCN3CC(C(=O)Nc4ccc(F)c(Cl)c4)CC3=O)c2c1 (centres undefined),0.9,54.5*
CN(CCNC(=O)CN1C(=O)/C(=C/c2ccccc2F)Sc2ccccc21)Cc1ccccc1,-1.1,92.0*
CN(C)c1ccc(/C=C/c2cc(C(F)(F)F)[nH]c(=O)n2)cc1,-5.2,20.0
CC1=NN(c2ccccc2)C(=O)/C1=C/c1ccc(N(C)C)cc1,-7.2,42.0
